# Reference: the supplement of paper PMC13380429
# Experiments:
# [1] = tested on: Vero E6 infected with SARS-CoV-2; assay: inhibition of SARS-CoV-2 cytopathic effect; higher = more antiviral protection, active = above 15; details: 48 h
# [2] = tested on: Vero E6 infected with SARS-CoV-2; assay: morphology score (similarity to uninfected cells); higher = more like uninfected cells; details: 24 h
SMILES,inhibition of SARS-CoV-2 cytopathic effect ([1]; 1 nM),inhibition of SARS-CoV-2 cytopathic effect ([1]; 8.33 nM),inhibition of SARS-CoV-2 cytopathic effect ([1]; 100 nM),inhibition of SARS-CoV-2 cytopathic effect ([1]; 833.33 nM),inhibition of SARS-CoV-2 cytopathic effect ([1]; 10000 nM),morphology score [2]
Cc1cccc(C)c1NC1=NCCCS1 [xylazine],1.43% (inactive),1.2% (inactive),1.06% (inactive),-1.24% (inactive),-0.19% (inactive),
Fc1ccc([C@@H]2CCNC[C@H]2COc2ccc3c(c2)OCO3)cc1 [paroxetine],-4.2% (inactive),-2.01% (inactive),-2.05% (inactive),-1.89% (inactive),-13.1% (inactive),
O[C@@H]1CCCC[C@H]1N1CCC(c2ccccc2)CC1 (racemic) [vesamicol],0.17% (inactive),1.74% (inactive),0.78% (inactive),1.42% (inactive),1.14% (inactive),
O=c1[nH]cc(F)c(=O)[nH]1 [5-fluorouracil],0.75% (inactive),1.63% (inactive),1.29% (inactive),0.37% (inactive),1.52% (inactive),
CN1C[C@@H]2CN(c3ccc(-c4ccccc4)nn3)C[C@@H]2C1,1.02% (inactive),-1.9% (inactive),0.67% (inactive),0.54% (inactive),-3.37% (inactive),
C[C@]12C[C@H](O)[C@H]3[C@@H](CCC4=CC(=O)CC[C@@]43C)[C@@H]1CC[C@@H]2C(=O)CO [corticosterone],-1.19% (inactive),-0.88% (inactive),0.56% (inactive),-0.38% (inactive),0.43% (inactive),
O[C@H]1[C@H](O)[C@@H](O)[C@H](O)[C@@H](O)[C@H]1O [inositol],-0.68% (inactive),0.73% (inactive),-1.55% (inactive),1.69% (inactive),2.84% (inactive),
CC1CCc2cc(F)cc3c(=O)c(C(=O)O)cn1c23 (configuration not stated) [flumequine],-0.77% (inactive),0.46% (inactive),-0.95% (inactive),-0.27% (inactive),-0.64% (inactive),
COc1cc(O)c(C(=O)c2ccccc2)cc1S(=O)(=O)O [sulisobenzone],1.82% (inactive),1.76% (inactive),-0.05% (inactive),-2.93% (inactive),1.98% (inactive),
Cc1ncc(COP(=O)([O-])[O-])c(CN(CCN(CC(=O)O)Cc2c(COP(=O)([O-])O)cnc(C)c2O)CC(=O)O)c1O.[Mn].[Na+].[Na+].[Na+] [Mangafodipir (trisodium)],-2.31% (inactive),-3.12% (inactive),-2.65% (inactive),-1.43% (inactive),-3.61% (inactive),
CC(C)C[C@@H](C=O)NC(=O)[C@H](CC(C)C)NC(=O)[C@H](CC(C)C)NC(=O)OCc1ccccc1,-0.72% (inactive),0.74% (inactive),9.43% (inactive),54% (active),55.5% (active),
O=C(O)COc1ccc(OCCNC[C@H](O)COc2ccccc2)cc1,-0.61% (inactive),-0.47% (inactive),-1.08% (inactive),0.26% (inactive),1.07% (inactive),
COCC(=O)O[C@]1(CCN(C)CCCc2nc3ccccc3[nH]2)CCc2cc(F)ccc2[C@@H]1C(C)C [mibefradil],-2.83% (inactive),0.22% (inactive),-2.5% (inactive),-0.56% (inactive),62.1% (active),
CCOC(=O)NNc1ccc(N(CC)CC(C)O)nn1 (configuration not stated) [cadralazine],-0.85% (inactive),-0.3% (inactive),-1.93% (inactive),-1.81% (inactive),0.1% (inactive),
Nc1nc(=O)n([C@@H]2O[C@H](CO)[C@@H](O)[C@@H]2F)cc1I [fiacitabine],-1.38% (inactive),-1.55% (inactive),2.03% (inactive),-1.22% (inactive),-0.56% (inactive),
CSc1ccc([C@H]2CN3CCC[C@H]3c3ccccc32)cc1 (racemic),3.1% (inactive),1.05% (inactive),2.84% (inactive),3.32% (inactive),1.44% (inactive),
CCCOC(=O)c1ccc(O)cc1 [propyl 4-hydroxybenzoate],-1.38% (inactive),-0.18% (inactive),-0.42% (inactive),2.26% (inactive),-3.05% (inactive),
C[C@]12CC[C@H](O)CC1=CC[C@@H]1[C@@H]2CC[C@]2(C)C(=O)CC[C@@H]12 (10 µM),,,,,,0.0986
